Experimental data: PubChem BioAssay (Tox21)
Results filed as inconclusive are left out. Activity calls are given as the source filed them. Unless noted, calls follow the shape of the dose curve; as a rule, active = well fitted curve in the direction sought with a large enough effect in the repeat runs; inconclusive = weak or mixed curves; inactive = no such curve, though single readings can be large; an effect the other way counts as inactive or inconclusive.

Key:
[1] = A CellTox Green Cytotoxicity Assay to monitor cytotoxicity in HepG2 cells - 32 hour (AID 1224883); also: nearly all actives have a fitted effect of over 50% in size
Procedure, shortened: (§1)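 Fluorescent DNA-binding dye, 600 HepG2 cells/well, 5 h preincubation then compound in DMSO; same plates read at 0–40 h, 37 C.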

[2] = qHTS RealTime-Glo MT Cell Viability Assay in HepG2 cells - 16 hour (AID 1224885); also: nearly all actives have a fitted effect of over 50% in size
Procedure, shortened: (§2)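 Cells + NanoLuc/prosubstrate dispensed (600 cells/well) → 5 h at 37 C/5% CO2 → compounds in DMSO transferred → 40 h incubation at 37 C, luminescence read at 0, 8, 16, 24, 32, 40 h.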

[3] = qHTS RealTime-Glo MT Cell Viability Assay in HepG2 cells - 0 hour (AID 1224889); also: nearly all actives have a fitted effect of over 50% in size
Procedure, shortened: as §2

[4] = A CellTox Green Cytotoxicity Assay to monitor cytotoxicity in HepG2 cells - 8 hour (AID 1224890); also: nearly all actives have a fitted effect of over 45% in size
Procedure, shortened: as §1

[5] = qHTS assay to identify small molecule antagonists of the estrogen receptor alpha (ER-alpha) signaling pathway using the BG1 cell line in the presence of 0.1 nM 17-beta-estradiol - cell viability counter screen (AID 1259241); also: nearly all actives have a fitted effect of over 40% in size
Procedure, shortened: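 VM7Luc4E2 cells (endogenous full-length ER-alpha, 4xERE-luciferase), cultured 5 days in charcoal-stripped serum, exposed to compounds with 0.1 nM 17beta-estradiol (final) for 22 hr at 37C. Viability read in same wells as live-cell protease fluorescence after 30 min.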

[6] = qHTS assay to identify small molecule antagonists of the androgen receptor (AR) signaling pathway using the MDA cell line in the presence of 0.5 nM R1881 - cell viability counter screen (AID 1259242); also: nearly all actives have a fitted effect of over 45% in size
Procedure, shortened: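 Human breast carcinoma MDA-kb2 cells, cultured without CO2, receive compounds alongside 0.5 nM (final) R1881 agonist. After 16 hr at 37C, viability is taken as live-cell protease signal.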

[7] = target: Estrogen receptor (Homo sapiens) (UniProt P03372); test: qHTS assay to identify small molecule antagonists of the estrogen receptor alpha (ER-alpha) signaling pathway using the BG1 cell line in the presence of 0.1 nM 17-beta-estradiol (AID 1259244); also: nearly all actives have a fitted effect of over 50% in size
Procedure, shortened: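 Seeding of stripped-serum-adapted VM7Luc4E2 cells, 24 h attachment, compound transfer, then 0.1 nM final 17beta-estradiol; after 22 h incubation, ONE-Glo reagent and luminescence reading.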

[8] = qHTS assay to identify small molecule phospholipidosis (PLD) inducers (AID 1259344; active = well fitted curve in the direction sought with a large enough effect; an effect the other way counts as inactive or inconclusive)
Procedure, shortened: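 Image-based: LipidTOX Red pit count/intensity per well and per cell; HepG2, 24 h compound at 37 C, PFA fixation, Hoechst counterstain.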

[9] = qHTS assay to identify small molecule HDAC inhibitors (AID 1259364);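 also: wild-type HCT-116 cells with endogenous class I/II HDAC activity; top concentration of the series differs between compounds; nearly all actives have a fitted effect of over 45% in size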
Procedure, shortened: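 After a 2 hr compound incubation (37C, 5% CO2), HCT-116 cells seeded at 1,500/well the day before received HDAC-Glo reagent; signal read as luminescence after 30 min at room temperature.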

[10] = qHTS assay to identify small molecule HDAC inhibitors - cell viability counter screen (AID 1259365)
Procedure, shortened: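 Wild-type HCT-116 cells, 1,500/well, cultured overnight, then compound-treated 2 h at 37 C. Viability measured as ATP luminescence with CellTiter-Glo after 30 min at room temperature.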

[11] = qHTS assay to identify small molecule agonists of the sonic hedgehog signaling (Shh) pathway - cell viability counter screen (AID 1259366); also: nearly all actives have a fitted effect of over 50% in size
Procedure, shortened: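 NIH/3T3-derived Gli1-Luc reporter cells, 2,000 per well, received compound after 4 h and were treated about 23 h at 37C. Viability measured in the same wells by CellTiter-Fluor fluorescence after 1 h.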

[12] = qHTS assay to identify small molecule antagonists of the sonic hedgehog signaling (Shh) pathway - cell viability counter screen (AID 1259367); also: nearly all actives have a fitted effect of over 55% in size
Procedure, shortened: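 Tox21 library chemicals were tested on a Gli1-Luc NIH/3T3 clone (2,000 cells/well) stimulated by conditioned medium; viability was quantified as fluorescence from CellTiter-Fluor reagent added at 23 hr.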

[13] = qHTS RealTime-Glo MT Cell Viability Assay in HEK293 cells - 0 hour (AID 1224880); also: top concentration of the series differs between compounds; nearly all actives have a fitted effect of over 45% in size
Procedure, shortened: (§3)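 Measured as luminescence from the same continuously cultured HEK293 wells at successive time points (0, 8, 16, 24, 32, 40 h) after compound addition. Reagent present from seeding; dosing at 5 h; incubation 37 C.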

[14] = A CellTox Green Cytotoxicity Assay to monitor cytotoxicity in HEK293 cells - 8 hour (AID 1224884); also: nearly all actives have a fitted effect of over 35% in size
Procedure, shortened: (§4)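 Homogeneous no-lysis format: HEK293 cell suspension mixed with CellTox Green reagent, seeded, incubated 5 h at 37 C/5% CO2, then dosed by pintool with compound in DMSO.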

[15] = qHTS RealTime-Glo MT Cell Viability Assay in HEK293 cells - 24 hour (AID 1224886)
Procedure, shortened: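 Tox21 10K qHTS, HEK293, 600 cells/well, RealTime-Glo reagent co-dispensed with cells; 5 h preincubation, compound by pintool, 37 C, luminescence at 0–40 h.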

[16] = qHTS RealTime-Glo MT Cell Viability Assay in HEK293 cells - 8 hour (AID 1224887)
Procedure, shortened: as §3

[17] = A CellTox Green Cytotoxicity Assay to monitor cytotoxicity in HepG2 cells - 0 hour (AID 1224882); also: nearly all actives have a fitted effect of over 35% in size
Procedure, shortened: as §1

[18] = A CellTox Green Cytotoxicity Assay to monitor cytotoxicity in HEK293 cells - 16 hour (AID 1224888); also: nearly all actives have a fitted effect of over 35% in size
Procedure, shortened: as §4

[19] = target: Androgen receptor (Homo sapiens) (UniProt P10275); test: qHTS assay to identify small molecule antagonists of the androgen receptor (AR) signaling pathway using the MDA cell line in the presence of 0.5 nM R1881 (AID 1259243); also: nearly all actives have a fitted effect of over 50% in size
Procedure, shortened: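 Cells: MDA-kb2 (MMTV-luc). Stimulus: 0.5 nM R1881. Time: 16 hr, 37C, no CO2. Detection: ONE-Glo luminescence after 30 min at RT.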

[20] = A CellTox Green Cytotoxicity Assay to monitor cytotoxicity in HEK293 cells - 32 hour (AID 1224881); also: nearly all actives have a fitted effect of over 40% in size
Procedure, shortened: as §4

Measured: Potency

Estrogen receptor (Homo sapiens), sequence (P03372 whole entry, looked up): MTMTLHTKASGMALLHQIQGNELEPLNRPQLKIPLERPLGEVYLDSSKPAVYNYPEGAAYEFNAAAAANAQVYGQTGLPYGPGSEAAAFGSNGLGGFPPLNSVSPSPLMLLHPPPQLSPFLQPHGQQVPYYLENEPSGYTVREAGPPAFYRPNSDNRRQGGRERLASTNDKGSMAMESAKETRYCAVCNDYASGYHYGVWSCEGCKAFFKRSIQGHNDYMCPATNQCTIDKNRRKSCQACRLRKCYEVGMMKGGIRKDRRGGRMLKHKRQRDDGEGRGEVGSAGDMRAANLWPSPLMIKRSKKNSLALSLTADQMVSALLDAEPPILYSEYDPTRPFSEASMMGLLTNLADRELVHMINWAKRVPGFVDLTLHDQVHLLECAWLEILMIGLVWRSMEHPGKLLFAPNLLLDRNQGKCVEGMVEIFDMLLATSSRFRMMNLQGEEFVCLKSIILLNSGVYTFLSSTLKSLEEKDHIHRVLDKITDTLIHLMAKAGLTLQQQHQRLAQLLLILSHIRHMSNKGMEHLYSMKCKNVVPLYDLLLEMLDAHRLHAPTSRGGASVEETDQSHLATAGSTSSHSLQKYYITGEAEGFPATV
Androgen receptor (Homo sapiens), sequence (P10275 whole entry, looked up): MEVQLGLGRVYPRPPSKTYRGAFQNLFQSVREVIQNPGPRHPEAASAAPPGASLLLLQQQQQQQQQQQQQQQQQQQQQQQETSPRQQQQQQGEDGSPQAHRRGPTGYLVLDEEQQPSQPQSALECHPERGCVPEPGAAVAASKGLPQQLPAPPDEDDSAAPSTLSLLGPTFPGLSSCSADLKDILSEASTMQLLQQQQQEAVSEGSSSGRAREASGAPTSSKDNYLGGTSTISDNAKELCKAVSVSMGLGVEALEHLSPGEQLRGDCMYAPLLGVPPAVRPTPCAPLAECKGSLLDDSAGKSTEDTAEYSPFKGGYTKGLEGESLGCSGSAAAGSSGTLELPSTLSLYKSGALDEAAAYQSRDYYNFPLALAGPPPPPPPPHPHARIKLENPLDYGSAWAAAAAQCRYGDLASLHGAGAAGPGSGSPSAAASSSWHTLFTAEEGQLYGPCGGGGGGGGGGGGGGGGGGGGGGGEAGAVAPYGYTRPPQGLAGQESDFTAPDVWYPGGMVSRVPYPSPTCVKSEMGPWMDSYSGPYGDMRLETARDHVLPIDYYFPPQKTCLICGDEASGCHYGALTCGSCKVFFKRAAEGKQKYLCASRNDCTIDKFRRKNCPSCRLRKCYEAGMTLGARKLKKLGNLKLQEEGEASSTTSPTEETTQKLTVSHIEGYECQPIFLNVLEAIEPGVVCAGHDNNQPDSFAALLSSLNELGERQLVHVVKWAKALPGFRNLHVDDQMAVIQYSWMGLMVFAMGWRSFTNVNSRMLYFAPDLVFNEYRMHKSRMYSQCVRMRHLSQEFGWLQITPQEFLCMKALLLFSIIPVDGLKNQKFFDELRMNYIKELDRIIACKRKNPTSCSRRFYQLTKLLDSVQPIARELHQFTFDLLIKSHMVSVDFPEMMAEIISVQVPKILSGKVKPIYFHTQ

CCN(CC)S(=O)(=O)c1ccc(C(=O)O)cc1
inactive: [1] | [2] | [3] | [4] | [5] | [6] | [7] | [8] | [9] | [10] | [11] | [12]

CC(C)(O)C(=O)c1ccc(OCCO)cc1
inactive: [13] | [1] | [14] | [2] | [15] | [16] | [3] | [4] | [5] | [6] | [7] | [9] | [10] | [11]

CC(C)=CC(=O)O
inactive: [13] | [17] | [1] | [14] | [2] | [15] | [16] | [3] | [4] | [5] | [6] | [7] | [9] | [10] | [11] | [12]

CC(C)CCOC(=O)CC(C)C
inactive: [13] | [17] | [1] | [2] | [15] | [16] | [3] | [4] | [5] | [6] | [7] | [9] | [10] | [11] | [12]

CC1=CCC2C(C1)C2(C)C (stereo not drawn)
inactive: [13] | [1] | [14] | [2] | [15] | [16] | [18] | [3] | [5] | [6] | [19] | [7] | [9] | [10] | [11] | [12]

CCC(C)OC(=O)N1CCCCC1CCO (stereo not drawn)
inactive: [13] | [1] | [14] | [2] | [15] | [16] | [18] | [3] | [4] | [5] | [6] | [9] | [10] | [11] | [12]

CC(C=O)Cc1ccc(C(C)C)cc1 (stereo not drawn)
inactive: [13] | [17] | [1] | [14] | [2] | [15] | [16] | [3] | [5] | [6] | [9] | [10] | [11] | [12]

CCCCc1ccc2cccc(S(=O)(=O)O)c2c1
inactive: [13] | [17] | [14] | [2] | [15] | [16] | [3] | [4] | [5] | [6] | [19] | [7] | [9] | [10] | [11] | [12]

O=C(O)C(O)[C@H](O)[C@@H](O)[C@H](O)[C@H](O)CO (stereo partly drawn)
inactive: [13] | [17] | [1] | [14] | [2] | [15] | [16] | [3] | [4] | [5] | [6] | [7] | [9] | [10] | [11]

CCCC=O
inactive: [13] | [17] | [1] | [14] | [2] | [15] | [16] | [18] | [3] | [5] | [6] | [9] | [10] | [11] | [12]

CSc1ccc(C=O)cc1
inactive: [13] | [1] | [14] | [2] | [15] | [16] | [3] | [4] | [5] | [6] | [9] | [10] | [11] | [12]

CCCCCCCCCCCCCCCCCCOCC(O)CO (stereo not drawn)
inactive: [13] | [14] | [2] | [15] | [16] | [18] | [3] | [5] | [6] | [7] | [8] | [9] | [10] | [11] | [12]

COc1cc(O)cc(O)c1
inactive: [20] | [1] | [14] | [2] | [15] | [16] | [18] | [3] | [4] | [5] | [6] | [7] | [8] | [9] | [10] | [11] | [12]

CC(C)c1cccc(C(C)C)c1N
inactive: [13] | [17] | [14] | [2] | [15] | [16] | [18] | [3] | [4] | [5] | [6] | [7] | [9] | [10] | [11] | [12]

CCCCCCCCCCCl
inactive: [13] | [1] | [14] | [2] | [15] | [16] | [18] | [3] | [4] | [5] | [6] | [7] | [9] | [10] | [11] | [12]

Cn1cnc2c(=O)[nH]c(N)nc21
inactive: [20] | [17] | [1] | [14] | [2] | [15] | [16] | [18] | [3] | [4] | [5] | [6] | [9] | [10] | [11] | [12]

CC(C)(O)Cc1ccccc1
inactive: [13] | [17] | [1] | [14] | [2] | [16] | [18] | [3] | [4] | [5] | [6] | [7] | [9] | [10] | [11]

C=C(C)C1CC=C(C)C(O)C1 (stereo not drawn)
inactive: [13] | [17] | [1] | [14] | [2] | [15] | [16] | [3] | [4] | [5] | [6] | [7] | [9] | [10] | [11] | [12]
